Test [1] concerns the target Rap guanine nucleotide exchange factor 3 (Homo sapiens) (UniProt O95398). The test can be described thus: Confirmatory qHTS for antagonist of cAMP-regulated guanine nucleotide exchange factor 3 (EPAC1) (AID 1645880). Further: nearly all actives have a fitted effect of over 55% in size. Further: potency means the concentration at half of the fitted maximal effect.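 On activity, negative = inhibition: plate controls were DMSO only for no effect and full effect of the ATA control for full effect.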 The conditions noted are these: EPAC1 Rap1B-BODIPY-GDP exchange, fluorescence; activity, negative = inhibition: at 115 µM (top of the series). The method in brief:
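Released BODIPY-GDP fluoresces less than Rap1-bound BODIPY-GDP; the signal is followed at 480/540 nm at 5-min intervals over 30 min, after 5 min at room temperature. Reactions contain 100 nM EPAC1, 250 nM RAP1B-BODIPY-GDP and 50 uM GDP; results are normalized to ATA and DMSO.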
On the technique in general: qHTS replaces the single test concentration by a dilution series.

The target is the same in test [2]. The experiment in a line: Confirmatory qHTS for agonist of cAMP-regulated guanine nucleotide exchange factor 3 (EPAC1) (AID 1645881). Further: nearly all actives have a fitted effect of over 75% in size. Further: potency means the concentration at half of the fitted maximal effect.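 On activation: EPAC1 catalysed release of BODIPY-GDP from Rap1B seen as fluorescence loss; 100% = effect of cAMP agonist control.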
Test [3] has as its target Rap guanine nucleotide exchange factor 4 (Homo sapiens) (UniProt Q8WZA2). The test can be described thus: Confirmatory qHTS for agonist of cAMP-regulated guanine nucleotide exchange factor 4 (EPAC2) (AID 1645884).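 Further: nucleotide exchange releases bodipy-GDP from Rap1 and this lowers its fluorescence; nearly all actives have a fitted effect of over 65% in size.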 Further: potency means the concentration at half of the fitted maximal effect. On activation: on the % scale 0 is the no-effect control and ±100 the full control effect.
For test [4] the target is unchanged. The test can be described thus: Confirmatory qHTS for antagonist of cAMP-regulated guanine nucleotide exchange factor 4 (EPAC2) (AID 1645885). Further: nearly all actives have a fitted effect of over 25% in size. Further: potency means the concentration at half of the fitted maximal effect. On activity change, negative = inhibition: on the % scale 0 is the no-effect control and ±100 the full control effect.
Test [5] addresses Rap guanine nucleotide exchange factor 3 (Homo sapiens) (UniProt O95398). The test can be described thus: Counterscreen qHTS for antagonist of cAMP-regulated guanine nucleotide exchange factor 3 (EPAC1) (AID 1645888). Further: % of control where 0% means no effect. The method in brief:
(§1)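 Rap1B-BODIPY-GDP 250 nM + GDP 50 uM; cpds 7-pt, final 9.74 nM–152 uM (activator mode) or from 7.32 nM upwards (inhibitor mode); RT; FI 480/540 nm at 5 and 30 min, then ± cAMP, reread.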
Background: A counterscreen serves to expose hits that act by an unwanted route or on another target.

For test [6] the target is unchanged. The experiment in a line: Counterscreen qHTS for agonist of cAMP-regulated guanine nucleotide exchange factor 3 (EPAC1) (AID 1645889). Further: nearly all actives have a fitted effect of over 40% in size. Further: potency means the concentration at half of the fitted maximal effect. On activation: % of control where 0% means no effect. The gist of the method: as §1

SMILES strings stand for the structures. Results filed as inconclusive are left out. A number with no mark means an inactive call. Active and inactive are the calls of the source. The call rests on the fitted dose curve; in most records, active means well fitted curve in the direction sought with a large enough effect; inconclusive means small, poorly fitted or top-dose-only effect, or another doubt; inactive means no such curve, though single readings can be large; an effect the other way counts as inactive or inconclusive.

Rap guanine nucleotide exchange factor 4 (Homo sapiens), sequence (Q8WZA2 whole entry, looked up): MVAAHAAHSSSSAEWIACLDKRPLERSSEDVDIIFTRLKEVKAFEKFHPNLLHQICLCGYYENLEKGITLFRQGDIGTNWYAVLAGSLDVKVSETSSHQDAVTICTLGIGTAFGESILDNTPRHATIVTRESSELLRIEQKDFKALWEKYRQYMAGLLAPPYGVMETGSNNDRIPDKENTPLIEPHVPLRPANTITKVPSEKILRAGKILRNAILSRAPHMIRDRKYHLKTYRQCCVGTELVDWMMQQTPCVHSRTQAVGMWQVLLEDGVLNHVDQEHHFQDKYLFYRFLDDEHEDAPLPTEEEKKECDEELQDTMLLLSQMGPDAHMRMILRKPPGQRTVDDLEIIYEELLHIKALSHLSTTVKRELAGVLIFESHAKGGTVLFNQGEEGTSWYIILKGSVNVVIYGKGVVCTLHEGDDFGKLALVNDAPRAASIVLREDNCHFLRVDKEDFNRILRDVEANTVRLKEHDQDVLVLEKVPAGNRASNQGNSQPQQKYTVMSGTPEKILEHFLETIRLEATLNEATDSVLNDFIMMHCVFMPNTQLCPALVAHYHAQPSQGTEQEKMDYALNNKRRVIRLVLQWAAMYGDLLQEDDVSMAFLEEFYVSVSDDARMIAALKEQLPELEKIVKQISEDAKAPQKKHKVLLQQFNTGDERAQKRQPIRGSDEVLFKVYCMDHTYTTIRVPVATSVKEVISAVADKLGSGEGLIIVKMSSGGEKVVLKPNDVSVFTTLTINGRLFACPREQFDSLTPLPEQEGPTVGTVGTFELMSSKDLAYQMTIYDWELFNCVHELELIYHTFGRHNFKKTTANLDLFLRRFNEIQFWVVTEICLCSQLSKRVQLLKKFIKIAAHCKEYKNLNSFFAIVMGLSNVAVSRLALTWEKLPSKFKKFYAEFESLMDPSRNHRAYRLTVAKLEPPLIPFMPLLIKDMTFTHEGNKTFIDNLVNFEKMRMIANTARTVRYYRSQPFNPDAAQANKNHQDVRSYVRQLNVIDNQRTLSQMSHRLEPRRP
Rap guanine nucleotide exchange factor 3 (Homo sapiens), sequence (O95398 whole entry, looked up): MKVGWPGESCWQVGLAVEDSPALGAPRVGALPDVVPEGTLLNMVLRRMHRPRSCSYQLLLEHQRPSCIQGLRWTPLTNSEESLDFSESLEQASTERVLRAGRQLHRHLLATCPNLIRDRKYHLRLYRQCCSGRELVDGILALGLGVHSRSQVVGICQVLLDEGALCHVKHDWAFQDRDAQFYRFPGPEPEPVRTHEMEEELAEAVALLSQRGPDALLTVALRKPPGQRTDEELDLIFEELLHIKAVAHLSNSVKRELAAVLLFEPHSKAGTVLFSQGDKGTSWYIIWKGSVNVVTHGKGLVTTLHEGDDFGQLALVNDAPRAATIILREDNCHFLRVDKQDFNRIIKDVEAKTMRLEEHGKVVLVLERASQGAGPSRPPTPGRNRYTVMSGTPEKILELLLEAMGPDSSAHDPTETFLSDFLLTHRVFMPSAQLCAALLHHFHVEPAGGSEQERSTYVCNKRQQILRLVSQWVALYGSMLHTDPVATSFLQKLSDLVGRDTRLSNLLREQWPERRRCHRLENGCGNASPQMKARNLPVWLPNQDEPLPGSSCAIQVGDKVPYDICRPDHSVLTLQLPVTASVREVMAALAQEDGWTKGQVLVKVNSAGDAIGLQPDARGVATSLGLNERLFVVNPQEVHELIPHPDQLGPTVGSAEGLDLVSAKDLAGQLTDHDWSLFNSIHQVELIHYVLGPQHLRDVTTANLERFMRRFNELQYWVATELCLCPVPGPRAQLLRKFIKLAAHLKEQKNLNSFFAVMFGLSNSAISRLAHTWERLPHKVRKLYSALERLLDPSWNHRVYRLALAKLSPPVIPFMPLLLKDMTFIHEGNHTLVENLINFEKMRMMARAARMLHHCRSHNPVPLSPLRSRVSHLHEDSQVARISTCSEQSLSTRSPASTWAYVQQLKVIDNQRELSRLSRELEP

As for `Cc1ccc(OCCn2c(=O)n(C)c3ccccc32)cc1`, the Potency result in test [1], in test [2], in test [3], in test [5] and in test [6] was “inactive” throughout. Moreover, the Potency in test [4] was 67.5 µM (active).
As to `CN(Cc1ccccc1)C(=O)C1CCCN(Cc2cccc(Cl)c2)C1` (stereo not drawn), the Potency entry in test [1], in test [2], in test [3], in test [4], in test [5] and in test [6] was “inactive” in each case.
`C/C(CC(=O)Nc1ccc(Cl)c(C(F)(F)F)c1)=N\NC(=O)c1cnccn1`: the Potency entry in test [1], in test [2], in test [3], in test [4], in test [5] and in test [6] was “inactive” in each case.
Take `O=C(NN1C(=O)/C(=C\c2ccc(O)c([N+](=O)[O-])c2)SC1=S)c1ccccc1Cl`: in test [1], the Potency was 50.1 µM (active). The Potency result in test [2] and in test [4] was “inactive” each time. Also, the activation in test [3] was -1.95% [at 17.1 µM, percent relative to cAMP agonist control]; in test [6], 0.476% [at 30.8 µM]. Moreover, the activity change, negative = inhibition in test [5] was -8.56% [at 30.8 µM].
On to `CCOC(=O)c1sc2nc(NC(=O)COc3ccccc3)sc2c1C`, for which the Potency result in test [1], in test [2] and in test [4] was “inactive” in each case. For the same compound, the activation in test [3] is 1.9% [at 17.1 µM, percent relative to cAMP agonist control]; in test [6], 25% [at 30.8 µM]. The activity change, negative = inhibition in test [5] is -6.87% [at 30.8 µM].
As for `COC(=O)c1ccc2nc(-c3ccccc3)c(Cc3ccccc3C(F)(F)F)n2c1`, the Potency result in test [1], in test [2], in test [3], in test [5] and in test [6] was “inactive” in each case. For the same compound, in test [4], the Potency was 0.757 µM (active).
Consider `C=C1CCN(C(Cc2ccccc2)C(=O)OC)S(=O)(=O)c2ccc(F)cc21` (stereo not drawn), for which the Potency entry in test [1], in test [2] and in test [4] was “inactive” throughout. Further, the activation in test [3] is 11.5% [at 17.1 µM, percent relative to cAMP agonist control]; in test [6] it was 14% [at 30.8 µM]. Besides, the activity change, negative = inhibition in test [5] is 2.02% [at 30.8 µM].
Regarding `CC(=O)Nc1ccc(S(=O)(=O)Nc2nc(-c3ccc(C(C)(C)C)cc3)cs2)cc1`, in test [1], the Potency was 44.7 µM (active). The Potency result in test [2] and in test [4] was “inactive” throughout. Further, the activation in test [3] is 0% [at 17.1 µM, percent relative to cAMP agonist control]; in test [6], 8.98% [at 30.8 µM]. Also, the activity change, negative = inhibition in test [5] was -15.7% [at 30.8 µM].
On to `O=C(O)c1ccc(N/N=C/c2cccc(C(F)(F)F)c2)cc1`, for which the Potency result in test [1], in test [2], in test [3], in test [4], in test [5] and in test [6] was “inactive” in each case.
In the case of `CCc1ccccc1N(C)S(=O)(=O)c1ccc2[nH]cc(C(=O)N3CCc4ccccc43)c(=O)c2c1`, the Potency entry in test [1], in test [2] and in test [4] was “inactive” in each case. Moreover, the activation was -2.56% [at 17.1 µM, percent relative to cAMP agonist control] in test [3] and 15.8% [at 30.8 µM] in test [6]. Moreover, the activity change, negative = inhibition in test [5] was -6.13% [at 30.8 µM].
In the case of `CN1/C(=C\C=C2/SC(=S)N(CC(=O)O)C2=O)C(C)(C)c2ccccc21`, the Potency entry in test [1] and in test [4] was “inactive” throughout. Further, the Potency in test [2] is 44.7 µM (active); in test [3], 7.94 µM (active); in test [6], 10 µM (active). In addition, the activity change, negative = inhibition in test [5] is 286% [at 30.8 µM].
As to `O=C(CSc1nc2ccsc2c(=O)n1CC1CCC(C(=O)O)CC1)c1ccc(Cl)cc1` (stereo not drawn), in test [1], the Potency is 47.8 µM (active). Further, the Potency result in test [2], in test [3], in test [4], in test [5] and in test [6] was “inactive” in each case.
Turning to `COC(=O)c1cc2occc2n1Cc1cccc(C)c1`, the Potency result in test [1], in test [2], in test [3], in test [4], in test [5] and in test [6] was “inactive” in each case.
Regarding `CCOC(=O)C1CCCN(C(=O)C2(c3ccc(Cl)cc3)CCCC2)CC1` (stereo not drawn), the Potency result in test [1], in test [2], in test [3], in test [4], in test [5] and in test [6] was “inactive” in each case.
Turning to `COc1nc(C)cc(C)c1S(=O)(=O)c1ccc(Cl)cc1`, the Potency entry in test [1], in test [2] and in test [4] was “inactive” in each case. Moreover, the activation was 6.22% [at 17.1 µM, percent relative to cAMP agonist control] in test [3] and 27.8% [at 30.8 µM] in test [6]. Also, in test [5], the activity change, negative = inhibition is -12.6% [at 30.8 µM].
For the compound `O=C(NC1CCC(O)CC1)c1ccc(S(=O)(=O)NCc2ccco2)cc1` (stereo not drawn), the Potency result in test [1], in test [2], in test [3], in test [4], in test [5] and in test [6] was “inactive” each time.
In the case of `O=C(NCc1ccc(F)cc1)C(c1cccnc1)N(C(=O)c1csnn1)c1ccccc1` (stereo not drawn), the Potency entry in test [1], in test [2] and in test [4] was “inactive” throughout. For the same compound, the activation in test [3] is -0.815% [at 17.1 µM, percent relative to cAMP agonist control]; in test [6] it was 5.08% [at 30.8 µM]. The activity change, negative = inhibition in test [5] is -0.606% [at 30.8 µM].
Regarding `COC(=O)/C(N=Nc1cccc(C(F)(F)F)c1)=C(\C)O`, the Potency entry in test [1], in test [2] and in test [4] was “inactive” each time. Besides, the activation in test [3] is 10.2% [at 17.1 µM, percent relative to cAMP agonist control]; in test [6] it was 22.5% [at 30.8 µM]. Also, the activity change, negative = inhibition in test [5] was -9.14% [at 30.8 µM].

Values taken from PubChem BioAssay (NCATS).
